Measurements: the supplement of paper PMC7057948, “A genome-wide approach for identification and characterisation of metabolite-inducible systems” (Nature Communications, 2020)

Test system: BadR/P_H16_RS27200 cyclohexanecarboxylate biosensor (pEH159)
Test: relative induction of RFP reporter vs primary effector (background-corrected); higher = stronger activation of the biosensor
Conditions: inducer concentration 5 mM; 6 h; Cupriavidus necator H16; minimal medium + 0.4% gluconate
Procedure: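 C. necator H16 strains, each carrying one of 21 transcription factor/inducible promoter–mRFP biosensor plasmids, were grown in minimal medium in 96-well plates (robotic platform). Each was exposed to 46 structurally or metabolically related compounds at 5 mM at 30 °C. OD-normalised RFP fluorescence was read 6 h later and expressed as relative induction (%) = 100 × (FL compound − FL uninduced)/(FL primary inducer − FL uninduced); mean of n=4.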
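Note: RFP excited at 585 nm with emission read at 620 nm, culture medium blanks subtracted from fluorescence and absorbance prior to normalisation.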

| SMILES | relative induction of RFP reporter [%] |
| --- | --- |
| Oc1ccccc1 [phenol] | -0.423 |
| O=C(O)c1ccc(O)cc1 [4-hydroxybenzoate] | 0.236 |
| O=C(O)/C=C/C(=O)O [fumarate] | -0.161 |
| O=C(O)c1cccnc1 [nicotinate] | -0.229 |
| Oc1ccc(O)cc1 [hydroquinone] | 4.02 |
| NCC(N)C(=O)O (stereo not given) [2,3-diaminopropanoate] | -0.224 |
| C[C@H](O)C(=O)O [L-lactate] | 0.636 |
| O=S(=O)(O)CCO [isethionate] | 0.494 |
| O=C(O)C1CCCC1 [cyclopentane-1-carboxylate] | 10.9 |
| NCCS(=O)(=O)O [taurine] | -0.635 |
| N[C@@H](CC(=O)O)C(=O)O [L-aspartate] | -0.282 |
| O=c1cc[nH]c(=O)[nH]1 [uracil] | -0.342 |
| CC(N)CC(=O)O (stereo not given) [3-aminobutanoate] | -0.361 |
| O=C(O)CC(=O)C(=O)O [oxaloacetate] | -0.113 |
| CCC(=O)O [propanoate] | -0.236 |
| Cn1cnc2c1c(=O)[nH]c(=O)n2C [theobromine] | 0.638 |
| C[C@@H](O)C(=O)O [D-lactate] | -0.262 |
| O=C(O)[C@@H](O)[C@@H](O)[C@H](O)[C@@H](O)C(=O)O [glucarate] | -0.576 |
| OC[C@@H](O)[C@@H](O)[C@H](O)[C@H](O)CO [D-mannitol] | -0.47 |
| O=C(O)CC(CC(=O)O)C(=O)O [tricarballylate] | -0.288 |

| SMILES | relative induction of RFP reporter [%] |
| --- | --- |
| O=c1[nH]cnc2nc[nH]c12 [hypoxanthine] | -0.186 |
| Oc1ccccc1O [catechol] | 1.99 |
| CC(=O)CCC(=O)O [levulinic acid] | 0.15 |
| Cn1c(=O)c2c(ncn2C)n(C)c1=O [caffeine] | -0.151 |
| O=C(O)C[C@H](O)C(=O)O [L-malate] | -0.0424 |
| O=C(O)CCC(=O)O [succinate] | -0.371 |
| O=C(O)C(O)C(=O)O [tartronic acid] | -0.292 |
| O=C(O)C1=CCCCC1 [cyclohexene-1-carboxylate] | 80.5 |
| O=CC(=O)O [glyoxylate] | -0.137 |
| O=C(O)c1c(O)cccc1O [2,6-dihydroxybenzoate] | 0.241 |
| NC(=O)CC[C@H](N)C(=O)O [L-glutamine] | -0.359 |
| N[C@@H](Cc1c[nH]c2ccccc12)C(=O)O [L-tryptophan] | -0.253 |
| NCC(O)C(=O)O (stereo not given) [3-amino-2-hydroxypropanoate] | 0.0183 |
| NC(C(=O)O)c1ccccc1 (racemic) [D,L-2-phenylglycine] | -0.673 |
| O=C(O)CNC(=O)c1ccccc1 [N-benzoylglycine] | -0.675 |
| O=C(O)C(O)c1ccccc1 (stereo not given) [mandelic acid] | 0.747 |
| C[C@H](N)C(=O)O [L-alanine] | -0.206 |
| Oc1cccc(O)c1 [resorcinol] | 0.33 |
| O=C(O)/C=C\C=C/C(=O)O [cis,cis-muconate] | -0.641 |
| O=C(O)C1=C[C@@H](O)[C@@H](O)[C@H](O)C1 [shikimate] | 0.552 |
